In all, about 39,000 compounds went through this assay and about 220 (0.56%) showed activity. The sample holds actives, similar compounds and a random draw of the others, so the mix is not that of the screen. Unmarked numbers belong to inactive results.
Tested on: Escherichia coli K-12 BW25113
Experiment: relative growth (OD600 normalised to plate interquartile mean) (fraction); higher = less growth inhibition, active = 0.2 or less
Conditions: 50 µM; LB; incubation time: overnight (16-24 h)
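Note: Wild-type cells incubated without shaking, value is the mean of two biological replicates.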

Compound	relative growth
COc1ccccc1S(=O)(=O)N(C)C[C@H]1OCc2cn(nn2)CCCC(=O)N([C@@H](C)CO)C[C@H]1C	1.05
C[C@@H]1CN([C@H](C)CO)C(=O)Cc2cc(NC(=O)Cc3cn(C)c4ccccc34)ccc2O[C@H]1CN(C)CC1CCCCC1	1.02
C[C@@H]1CN([C@@H](C)CO)C(=O)Cc2cc(NC(=O)Nc3ccc(C(F)(F)F)cc3)ccc2O[C@@H]1CN(C)Cc1ccc(C(=O)Nc2ccccc2N)cc1	1
Cn1c(=O)oc2cc(S(=O)(=O)N3CCC[C@H](C(=O)NN4CCOCC4)C3)ccc21	0.99
C[C@@H]1CN([C@H](C)CO)C(=O)c2cc(NS(=O)(=O)c3ccc(F)cc3)ccc2O[C@@H](C)CCCCO[C@@H]1CN(C)Cc1ccc(C(=O)O)cc1	1
c1ccc(-c2ccnc(-c3cc(-c4ccccc4)ccn3)c2)cc1	0.99
C[C@H]1CCCCO[C@@H](CN(C)S(=O)(=O)c2ccc(Cl)cc2)[C@@H](C)CN([C@@H](C)CO)C(=O)c2cc(NC(=O)NC3CCCCC3)ccc2O1	1
C=C1c2cccc(O)c2C(=O)C2=C(O)C3(O)C(=O)C(C(N)=O)=C(O)C(N(C)C)C3C(O)C12.Cl (configuration not stated)	0.0546 (active)
C[N+]1(C)C2CCC1CC(OC(=O)C(O)c1ccccc1)C2.[Br-] (configuration not stated)	0.924
CC(C)(O/N=C(\C(=O)N[C@@H]1C(=O)N2C(C(=O)O)=C(C[n+]3ccccc3)CS[C@H]12)c1csc(N)n1)C(=O)O	0.0433 (active)
C[C@@H]1CN([C@H](C)CO)C(=O)Cc2cc(NC(=O)CCN3CCOCC3)ccc2O[C@H]1CN(C)Cc1ccc(C(=O)O)cc1	1.03
CN(C)CCCNC(=O)C[C@@H]1CC[C@@H]2[C@H](COc3ccc(NS(C)(=O)=O)cc3C(=O)N2C)O1	1
Cc1ccc(S(=O)(=O)Nc2ccc3c(c2)C(=O)N([C@H](C)CO)C[C@H](C)[C@@H](CN(C)C(=O)C2CCCCC2)OCCCC[C@H](C)O3)cc1	0.998
CO[C@H]1/C=C\O[C@@]2(C)Oc3c(C)c(O)c4c(c3C2=O)[C@]2(C=C(NC(=O)/C(C)=C\C=C/[C@@H](C)[C@@H](O)[C@@H](C)[C@@H](O)[C@@H](C)[C@@H](OC(C)=O)[C@@H]1C)C4=O)OCC(=O)O2	0.905
N[C@@H](C(=O)N[C@@H]1C(=O)N2C(C(=O)O)=C(Cl)CC[C@H]12)c1ccccc1	0.0311 (active)
Cc1ccc(S(=O)(=O)N(C)C[C@@H]2OCCCC[C@@H](C)Oc3ccc(NC(=O)Nc4c(C)noc4C)cc3C(=O)N([C@H](C)CO)C[C@@H]2C)cc1	1
Cc1noc(C)c1NC(=O)N(C)C[C@H]1OCCCC[C@H](C)Oc2ccc(NC(=O)c3ccccc3)cc2C(=O)N([C@@H](C)CO)C[C@H]1C	0.98
NC1(CC(=O)O)CCN(Cc2ccccc2)CC1	0.999

Compound	relative growth
CN[C@H]1CN(c2ccc3c(=O)c(C(=O)O)cn(-c4nccs4)c3n2)C[C@@H]1OC	0.0372 (active)
C[C@H](NC(=O)C[C@H]1C=C[C@@H](NC(=O)CN2CCOCC2)[C@H](CO)O1)c1ccccc1	1
CC(C)(C)c1cc2[nH]c(N)nc(=N)n2n1	1.01
O=C([O-])C1=C(CSc2nnnn2CS(=O)(=O)[O-])CSC2C(NC(=O)C(O)c3ccccc3)C(=O)N12.[Na+].[Na+] (configuration not stated)	0.044 (active)
C[C@@H]1CN([C@@H](C)CO)C(=O)Cc2cc(NC(=O)Cc3ccccc3)ccc2O[C@@H]1CN(C)Cc1ccc(Oc2ccccc2)cc1	0.987
C[C@H](CO)N1C[C@H](C)[C@H](CN(C)CC2CC2)Oc2ccc(NS(=O)(=O)c3cn(C)cn3)cc2CC1=O	0.99
C[C@H]1CN([C@@H](C)CO)C(=O)c2c(c3ccccc3n2C)-c2ccccc2CO[C@@H]1CN(C)S(=O)(=O)c1ccc(C(F)(F)F)cc1	1
NCC1OC(OC2C(N)CC(N)C(O)C2OC2OC(CO)C(O)C2O)C(N)C(O)C1O.O=S(=O)(O)O (configuration not stated)	0.78
O=C(O)c1ccc2c(c1)OCO2	0.853
C[C@@H]1CCCCO[C@H](CN(C)Cc2ccc(C(F)(F)F)cc2)[C@H](C)CN([C@@H](C)CO)C(=O)c2cc(NS(=O)(=O)c3ccc(Cl)cc3)ccc2O1	1.03
C[C@H]1CN([C@@H](C)CO)C(=O)c2cccc(NS(=O)(=O)c3ccccc3)c2O[C@H]1CN(C)S(C)(=O)=O	0.967
Cc1oc(=O)oc1CN1CCN(c2cc3c(cc2F)c(=O)c(C(=O)O)c2n3C(C)S2)CC1 (configuration not stated)	0.0438 (active)
O=C(O)P(=O)(O)O	0.0351 (active)
Cc1cn2nc([C@@H]3CCCCN3C(=O)c3cc(Cl)ccc3NS(C)(=O)=O)cc2nc1N1CC[C@H](N)C1	0.981
N[C@@H]1CC[C@@H](c2ccc(Cl)c(Cl)c2)c2ccccc21	0.0794 (active)
C[C@@H]1CN([C@H](C)CO)C(=O)c2cc(NC(=O)Nc3ccc(F)cc3)ccc2O[C@@H]1CN(C)S(=O)(=O)c1cn(C)cn1	1.01
C[C@H](CO)N1C[C@H](C)[C@@H](CN(C)Cc2ccc(C(=O)O)cc2)OCCCC[C@H](C)Oc2ccc(NC(=O)Nc3ccc4c(c3)OCO4)cc2C1=O	0.95
